Source: PubChem
Compounds with a hit are over-represented: about 7.5% of the library has one in this group of screens.
KinaseGlo FLuc: Counterscreen for Luciferase (Kinase-Glo TM) Inhibition; Luciferin 4-monooxygenase (Photuris pensylvanica), Q27757; 200,000 tested, 0.28% active; Potency, µM (top dose mostly 38.3 µM), without a hit: at the top dose activity change, negative = inhibition, most hits filed as inhibitors; Kinase-Glo luciferase, ATP luminescence, 8 min; AID 1379, 2008; note: % is set by controls: 0 for no effect and ±100 for the full control effect; nearly all actives have a fitted effect of over 60% in size
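Compound is pinned into ATP-containing buffer (10 uM ATP, imidazole pH 7.2, 7 mM MgCl2). Kinase-Glo luciferase reagent is then added. Light output is recorded following an 8-min room-temperature incubation.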
ELG1 genotox: qHTS screen for small molecules that induce genotoxicity in human embryonic kidney (HEK293T) cells expressing luciferase-tagged ELG1. HEK293T ELG1-luciferase reporter, luminescence, 16 h. Potency, µM (top dose mostly 46 µM), for inactives: at the highest dose activity change, positive = activation, actives largely listed as activators. 330,000 tested, 1.3% active. AID 504466, 2011; note: % of control where 0% means no effect; nearly all actives have a fitted effect of over 60% in size
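Screening used a luciferase reporter fused to human ELG1 in HEK293T cells. Luminescence was read on a CCD plate imager after 16 hr exposure and 30 min ONE-Glo incubation.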
NPC1 prom act: qHTS Assay for NPC1 Promoter Activators | Huh7 NPC1 promoter luciferase reporter, 24 h | Potency, µM (highest dose often 9.22 µM), for inactives: top-dose activation, actives largely listed as activators | 320,000 tested, 2.4% active | AID 485313, 2010; note: % of control where 0% means no effect; nearly all actives have a fitted effect of over 60% in size
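Luminescence read-out of NPC1 promoter-driven luciferase in stably transfected Huh7 cells; compounds delivered in DMSO and left 24 h at 37C, 5% CO2, qHTS titration format.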
Rab9 prom act: qHTS Assay for Rab9 Promoter Activators. Huh7 Rab9 promoter-luciferase reporter, luminescence, 24 h. Potency, µM (highest dose often 9.22 µM), inactives show top-dose activation, negative = inhibition, hits mostly activators. 320,000 tested, 2.8% active. AID 485297, 2010; note: % of control where 0% means no effect; nearly all actives have a fitted effect of over 60% in size
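Using Huh7 cells stably transfected with Rab9 promoter–luciferase, compounds were incubated 24 h at 37 °C, 5% CO2; luciferase luminescence was read 10 min after reagent addition.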
SMN2 splice up: qHTS Assay for Enhancers of SMN2 Splice Variant Expression; HEK293 SMN2-luciferase splicing reporter, luminescence, 30-36 h; Potency, µM (series often up to 46.1 µM), without a hit: top-dose activity change, positive = activation, usual class: activators; 210,000 tested, 2.8% active; note: % of control where 0% means no effect; nearly all actives have a fitted effect of over 55% in size
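qHTS luciferase splicing reporter: luminescence rises when SMN2 exon 7 is included in transfected HEK293 cells. Compound exposure lasted 30-36 h at 37C, with 4.5 mM final sodium butyrate as control, followed by a ONE-Glo read.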
FLuc counter: qHTS profiling assay for firefly luciferase inhibitor/activator using purifed enzyme and Km concentrations of substrates (counterscreen for miR-21 project). Luciferin 4-monooxygenase (Photinus pyralis), P08659. purified FLuc, Km substrates, luminescence inhibition. Potency, µM (series often up to 57.5 µM), inactives show at the highest dose activity change, negative = inhibition, actives largely listed as inhibitors. 360,000 tested, 6.9% active. AID 588342, 2011;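 note: plate controls were vehicle for no effect and reference inhibitor for full effect; nearly all actives have a fitted effect of over 55% in size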
Target sequence (P08659 whole entry, looked up): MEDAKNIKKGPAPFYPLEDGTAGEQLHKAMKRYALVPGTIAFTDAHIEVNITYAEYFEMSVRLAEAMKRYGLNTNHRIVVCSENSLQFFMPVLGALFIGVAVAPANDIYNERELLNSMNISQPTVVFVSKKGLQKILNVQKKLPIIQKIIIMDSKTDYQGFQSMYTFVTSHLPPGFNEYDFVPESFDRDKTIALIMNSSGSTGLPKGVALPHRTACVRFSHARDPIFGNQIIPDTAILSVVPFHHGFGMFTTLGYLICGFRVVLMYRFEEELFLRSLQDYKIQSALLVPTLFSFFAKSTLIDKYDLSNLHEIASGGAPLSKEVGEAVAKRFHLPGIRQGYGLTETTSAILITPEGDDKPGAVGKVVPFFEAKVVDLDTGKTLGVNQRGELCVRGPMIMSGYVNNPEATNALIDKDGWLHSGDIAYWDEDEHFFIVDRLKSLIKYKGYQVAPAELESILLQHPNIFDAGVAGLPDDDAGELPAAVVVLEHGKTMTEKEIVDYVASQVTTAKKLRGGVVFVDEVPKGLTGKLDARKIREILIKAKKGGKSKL
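Biochemical qHTS of compounds, final roughly 60 µM downward over six points, against 10 nM purified firefly luciferase using Km concentrations of substrates (10 uM D-luciferin, 10 uM ATP) in Tris acetate pH 7.5 buffer; luminescence output.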
Active calls of the source: *; ? = inconclusive; . = no result shown; [ ] = remark or other dose. Calls come from the whole dose curve; as a rule, active = well fitted curve in the direction sought with a large enough effect; inconclusive = small, poorly fitted or top-dose-only effect, or another doubt; inactive = no such curve, though single readings can be large; an effect the other way counts as inactive or inconclusive. Potency is the fitted concentration of half-maximal effect.

SMILES | KinaseGlo FLuc | ELG1 genotox | NPC1 prom act | Rab9 prom act | SMN2 splice up | FLuc counter
CCOc1ccc(NC(C)C(=O)N/N=C/c2cccs2)cc1 (stereo unspecified) | -2.1% | 2.0% | -3.9% | -1.6% | 15.9% | -8.8%
Cc1nc2ccccc2cc1OCc1ccccc1 | -2.3% | -1.8% | -8.5% | -11.8% | -63.3% | 16.9µM*
Cc1cc(C)cc(NC(=O)Cn2cc3c(n2)CCCCC3)c1 | 4.4% | -3.3% | 3.8% | 13.4% | 5.0% | -0.5%
CCOC(=O)N1CCN(CC(O)COc2ccc3c(c2)CCC3)CC1 (stereo unspecified) | . | 0.1% | -3.3% | -6.0% | . | -0.5%
CN(C)c1ccc(-c2nnn(Cc3ccccc3Br)n2)cc1 | -2.1% | ? | ? | ? | 11.8% | 13.5µM*
COc1cc(NC(=S)Nc2ccccn2)cc(OC)c1 | 3.0% | 2.8% | 13.2% | -0.9% | 9.2% | 9.53µM*
COc1ccccc1NCC(=O)N/N=C/C=C/c1ccccc1 | 1.6% | 1.5% | -0.2% | 0.0% | 17.3% | 26.9µM*
CCOC(=O)N1CCN(C(=O)c2cnn(-c3cccc(F)c3)c2-n2cccc2)CC1 | . | . | . | . | . | 3.5%
O=[N+]([O-])c1cc(Cl)ccc1-c1nc(-c2ccccc2)no1 | -4.4% | ? | 3.55µM* | 3.16µM* | 17.4%[1.84 µM] | 1.2µM*
O=C(/C=C/c1cccc([N+](=O)[O-])c1)Nc1cc(C(=O)O)cc(C(=O)O)c1 | 6.0% | -9.0% | -9.5% | 1.6% | -45.3% | -17.9%
Cc1cc(C(N)=O)c2ccccc2n1 | 2.4% | -0.2% | 0.4% | 5.7% | 1.7% | 1.7%
O=C(CCCc1cccs1)Nc1nc2c(s1)CCCC2 | -1.1% | ? | ? | ? | 15.8µM* | 23.9µM*
O=C(c1cccc(COc2ccc(Cl)cc2Cl)c1)N1CCN(c2ccccn2)CC1 | 0.4% | . | . | . | 3.98µM* | 4.78µM*
O=C1COc2ccc(C(=O)COC(=O)c3ccco3)cc2N1 | . | 0.6% | 0.2% | -1.0% | . | 12µM*
CCn1c(/C(C#N)=N/O)nc2ccccc21 | -0.8% | -3.6% | 0.1% | 0.7% | -46.4% | 0.2%
Nc1nnc(COc2ccc(Br)cc2Br)s1 | 12.2% | ? | ? | ? | ? | 8.49µM*
CC(=O)c1cccc(NC(=O)c2cc3nc(C)cc(C)n3n2)c1 | 1.7% | 8.2µM* | ? | 2µM* | 12.6µM* | 7.57µM*
CCOC(=O)Nc1ccc2c(c1)ncn2C1CCCCC1 | -4.8% | 11.6% | 2.7% | 21.5% | 22.3% | -1.5%[2.3 µM]
Cc1cc(C)c(C)c(S(=O)(=O)NCCC(=O)O)c1C | 0.0% | . | . | . | . | .
COc1ccc(NC(=O)C2CC(=O)N/C(=N/N=C/c3ccccc3)S2)cc1 (stereo unspecified) | . | ? | -4.9% | 1.0% | . | 0.4%
CCOc1ncccc1C(=O)N(C)CC(=O)Nc1ccccc1SC | 3.3% | 1.8% | -2.2% | -1.4% | -5.0% | 7.5%
CC(=O)c1cccc(NC(=O)c2cc(-c3ccc(Cl)s3)nc3ccccc23)c1 | . | . | . | . | -12.1% | -18.3%
Cc1ccc(NC(=O)Nc2cnccn2)cc1 | . | ? | ? | ? | . | 16.9µM*
COc1cccc(CN=C2Nc3ccccc3CS2)c1 | -7.1% | ? | 2.82µM* | 3.16µM* | 14.1µM* | 12µM*
Cc1ccc(COc2ccc(-c3nnco3)cc2)cc1 | . | ? | 2.24µM* | 3.55µM* | . | 9.53µM*
Cc1ccc(C)c(C(=O)COC(=O)c2ccccc2N2C(=O)C3C4CCC(C4)C3C2=O)c1 (stereo unspecified) | -0.1% | -5.8% | 14.3% | 6.4% | -7.0% | 7.57µM*
